Test results as given in the supplement of paper PMC6853941.
Values without a mark were called inactive.

Test system: MCF10A
Test: perturbation Mahalanobis distance of morphological profile vs DMSO controls (Mahalanobis distance (SD units)); higher = stronger morphological change, active = 7 or more
Conditions: 72 h
Protocol: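 MCF10A cells were seeded onto drugs dispensed acoustically into 384-well plates, using one dose per drug chosen from its human peak plasma concentration, and incubated for 72 h at 37 °C. Cells were stained for DNA, tubulin and mitochondria and imaged; 78 CellProfiler features were extracted, plate-normalised and compared with DMSO wells.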

[1] = screen batch: Batch1_Mahalanobis_Distance
[2] = screen batch: Batch2_Mahalanobis_Distance

Structure (SMILES)	perturbation Mahalanobis distance [1]	perturbation Mahalanobis distance [2]
NC(N)=NCC1COC2(CCCCC2)O1 (configuration not stated) [Guanadrel] (140.7 µM)	2.66	2.51
CCN(CCO)CCCC(C)Nc1ccnc2cc(Cl)ccc12 (configuration not stated) [Hydroxychloroquine] (1.5 µM)	3.38	2.9
Nc1nc(=O)c2ncn(COC(CO)CO)c2[nH]1 [Ganciclovir] (98 µM)	3.22	3.75
CNC[C@H](O)c1ccc(O)c(O)c1 [Epinephrine] (27.3 µM)	2.67	2.89
NC(=O)N[C@@H](CCC(=O)O)C(=O)O [Carglumic Acid] (68.4 µM)	2.14	2.6
CCN(CC)CCNC(=O)c1c(C)[nH]c(/C=C2\C(=O)Nc3ccc(F)cc32)c1C [Sunitinib] (0.73 µM)	3.08	2.88
CC(=O)Nc1nnc(S(N)(=O)=O)s1 [Acetazolamide] (90 µM)	3.52	2.44
CCC(CC)O[C@@H]1C=C(C(=O)O)C[C@H](N)[C@H]1NC(C)=O [Oseltamivir Acid] (6.45 µM)	2.37	3.03
CO[C@@H]1[C@@H](OC(N)=O)[C@@H](O)[C@H](Oc2ccc3c(=O)c(NC(=O)c4ccc(O)c(CC=C(C)C)c4)c(O)oc3c2C)OC1(C)C [Novobiocin] (90.8 µM)	5.81	6.6
CC(c1cc2ccccc2s1)N(O)C(N)=O (configuration not stated) [Zileuton] (105.4 µM)	3.71	5.1
C[C@H]1O[C@@H](O[C@H]2[C@@H](O)C[C@H](O[C@H]3[C@@H](O)C[C@H](O[C@H]4CC[C@@]5(C)[C@H](CC[C@@H]6[C@@H]5CC[C@]5(C)[C@@H](C7=CC(=O)OC7)CC[C@]65O)C4)O[C@@H]3C)O[C@@H]2C)C[C@H](O)[C@@H]1O [Digitoxin] (0.16 µM)	12.1 (active)	17.9 (active)
OCC(O)COc1ccc(Cl)cc1 (configuration not stated) [Chlorphenesin] (83.9 µM)	2.63	4
CN(C)CCCC1(c2ccc(F)cc2)OCc2cc(C#N)ccc21 (configuration not stated) [Citalopram] (3.1 µM)	2.77	2.43
Nc1nc(N)c2nc(-c3ccccc3)c(N)nc2n1 [Triamterene] (2 µM)	3.18	4.38
O=c1ncnc2[nH][nH]cc1-2 [Allopurinol] (139.6 µM)	2.93	2.89
c1ccc(CC2=NCCN2)cc1 [Tolazoline] (25 µM)	2.21	2.33
CC/C(=C(\c1ccc(O)cc1)c1ccc(OCCNC)cc1)c1ccccc1 [Endoxifen] (6.75 µM)	2.6	7.34 (active)
COc1cc2nc(N3CCN(C(=O)C4CCCO4)CC3)nc(N)c2cc1OC (configuration not stated) [Terazosin] (1 µM)	2.35	2.82
C[C@@H](O[C@@H]1OCCN(Cc2nc(=O)[nH][nH]2)[C@@H]1c1ccc(F)cc1)c1cc(C(F)(F)F)cc(C(F)(F)F)c1 [Aprepitant] (20.7 µM)	5.02	3.18
CC(=O)/C(C#N)=C(\O)Nc1ccc(C(F)(F)F)cc1 [Teriflunomide (A77 1726)] (66.9 µM)	4.02	2.47
CCCCCCCN(CC)CCCC(O)c1ccc(NS(C)(=O)=O)cc1 (configuration not stated) [Ibutilide] (0.08 µM)	2.16	2.06
